Outcome and AC50 data for 4 molecules are collected here from PubChem BioAssay (EPA / NIEHS).

The source made the active and inactive calls. Rule for the calls: active = hit-call score of the fitted dose curve at least 0.9, where 1 is the maximum; inactive = score below 0.9.

Details in all cases: mRNA level, 48 h; actives raise or lower the signal
Read-out in experiment [1]: Cytochrome P450 (CYP24A1), CYP24A1 (gene 1591)
The experiment can be described thus: LTEA_HepaRG_CYP24A1: Life Technologies and Expression Analysis (LTEA) Assay for Cytochrome P450 (CYP24A1) using HepaRG (AID 2283478). Put shortly: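 qRT-PCR read-out: CYP24A1 transcript levels normalized to three housekeeping genes, bidirectional curve fits against 0.5% DMSO baseline. Human HepaRG cells treated 48 h with chemicals at eight concentrations from 100 uM in half-log steps.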

Read-out in experiment [2]: Cytochrome P450 (CYP1A2), CYP1A2 (gene 1544)
The experiment can be described thus: LTEA_HepaRG_CYP1A2: Life Technologies and Expression Analysis (LTEA) Assay for Cytochrome P450 (CYP1A2) using HepaRG (AID 2283479). Put shortly:
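HepaRG, 48 h exposure, top 100 uM, half-log 8-pt, 0.5% DMSO vehicle, duplicates. Readout: TaqMan qRT-PCR of CYP1A2 mRNA, housekeeping-normalized (ACTB/GAPDH/POLR2A). Gain/loss fit relative to DMSO baseline.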

Read-out in experiment [3]: cysteine-aspartic acid protease (CASP8), CASP8 (gene 841)
The experiment can be described thus: LTEA_HepaRG_CASP8: Life Technologies and Expression Analysis (LTEA) Assay for cysteine-aspartic acid protease (CASP8) using HepaRG (AID 2283480). Put shortly:
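HepaRG, 48 h exposure, duplicate wells; 8 conc, half-log from 100 uM, 0.5% DMSO. Serum-free induction medium. CASP8 mRNA by TaqMan qRT-PCR, norm. ACTB/GAPDH/POLR2A; gain/loss fitted vs DMSO.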

Read-out in experiment [4]: Cytochrome P450 (CYP2B6), CYP2B6 (gene 1555)
Briefly: LTEA_HepaRG_CYP2B6: Life Technologies and Expression Analysis (LTEA) Assay for Cytochrome P450 (CYP2B6) using HepaRG (AID 2283481). An outline of the steps: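 Read-out is CYP2B6 mRNA by TaqMan qRT-PCR, normalized to three housekeeping genes and fitted bidirectionally against 0.5% DMSO baseline. Human HepaRG cells received test chemicals for 48 h, top concentration 100 uM, half-log dilutions.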

Read-out in experiment [5]: Cytochrome P450 2C19 (Homo sapiens) (UniProt P33261)
Briefly: LTEA_HepaRG_CYP2C19: Life Technologies and Expression Analysis (LTEA) Assay for CYP2C19 using HepaRG (AID 2283482). Put shortly:
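HepaRG, 48 h chemical exposure, 8-pt half-log series from 100 uM in 0.5% DMSO, duplicates. Readout: CYP2C19 mRNA by TaqMan qRT-PCR, housekeeping-normalized. Bidirectional fit vs DMSO baseline; phenobarbital 1mM as induction control.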

Read-out in a further experiment: CYP2C8 (gene 1558)
Briefly: LTEA_HepaRG_CYP2C8: Life Technologies and Expression Analysis (LTEA) Assay for CYP2C8 using HepaRG (AID 2283483). Put shortly:
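CYP2C8 mRNA induction or loss, by qRT-PCR normalized to ACTB/GAPDH/POLR2A, is read in HepaRG cells after 48 h treatment. Concentrations run from 100 uM down in half-log dilutions, with 0.5% DMSO as vehicle and baseline.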

Read-out in the next experiment: CYP2C9 (gene 1559)
The experiment can be described thus: LTEA_HepaRG_CYP2C9: Life Technologies and Expression Analysis (LTEA) Assay for CYP2C9 using HepaRG (AID 2283484). An outline of the steps: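 Cells plated 48 h, switched to serum-free induction medium, then treated in duplicate for 48 h at eight concentrations (max 100 uM, 0.5% DMSO). RNA then analysed by qRT-PCR for CYP2C9; curves fitted in both directions relative to DMSO.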

Read-out in a further experiment: CYP4A11 (gene 1579)
The experiment can be described thus: LTEA_HepaRG_CYP4A11: Life Technologies and Expression Analysis (LTEA) Assay for CYP4A11 using HepaRG (AID 2283486). An outline of the steps:
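CYP4A11 transcript levels were quantified by TaqMan qRT-PCR after HepaRG human liver cells were treated for 48 hours with test chemicals (top 100 uM, half-log dilutions, 0.5% DMSO). Gain or loss of signal was fitted relative to DMSO.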

Read-out in experiment [6]: Cytochrome P450 3A4 (Homo sapiens) (UniProt P08684)
The experiment can be described thus: LTEA_HepaRG_CYP3A4: Life Technologies and Expression Analysis (LTEA) Assay for CYP3A4 using HepaRG (AID 2283487). Put shortly: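 HepaRG, 48 h exposure, 8-pt CRC from 100 uM (half-log), 0.5% DMSO, duplicates; serum-free induction medium. Readout: CYP3A4 mRNA, qRT-PCR, ACTB/GAPDH/POLR2A normalization. Bidirectional fit vs DMSO.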

Read-out in experiment [7]: DNA damage-inducible transcript 3 (DDIT3), DDIT3 (gene 1649)
The experiment can be described thus: LTEA_HepaRG_DDIT3: Life Technologies and Expression Analysis (LTEA) Assay for DNA damage-inducible transcript 3 (DDIT3) using HepaRG (AID 2283488). An outline of the steps:
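HepaRG plated 48 h, switched to serum-free induction medium, dosed 48 h (100 uM top, half-log, 8 pts, 0.5% DMSO, n=2); RNA isolated; DDIT3 by qRT-PCR; bidirectional curve fit vs DMSO.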

Read-out in experiment [8]: Pro-epidermal growth factor (Homo sapiens) (UniProt P01133)
Briefly: LTEA_HepaRG_EGF: Life Technologies and Expression Analysis (LTEA) Assay for Epidermal growth factor (EGF) using HepaRG (AID 2283489). Put shortly:
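qRT-PCR readout of EGF transcript after 48 h chemical exposure of HepaRG cells; eight concentrations from 100 uM down in half-log steps, duplicate wells, 0.5% DMSO vehicle. Bidirectional curve fitting against DMSO baseline.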

Read-out in experiment [9]: Early growth response protein 1 (EGR1) transcription factor, EGR1 (gene 1958)
The experiment can be described thus: LTEA_HepaRG_EGR1: Life Technologies and Expression Analysis (LTEA) Assay for Early growth response protein 1 (EGR1) transcription factor using HepaRG (AID 2283490). An outline of the steps: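 Read-out is EGR1 mRNA level by qRT-PCR, normalized to three housekeeping genes and analysed for gain or loss of signal against 0.5% DMSO. Source cells: human HepaRG, treated 48 h at up to 100 uM in half-log dilutions.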

Read-out in experiment [10]: Ezrin (EZR), EZR (gene 7430)
Briefly: LTEA_HepaRG_EZR: Life Technologies and Expression Analysis (LTEA) Assay for Ezrin (EZR) using HepaRG (AID 2283491). Put shortly: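 Read-out is EZR transcript level by qRT-PCR, normalized to three housekeeping genes and fitted bidirectionally against the DMSO control. Human HepaRG cells received test chemicals for 48 h at eight half-log concentrations up to 100 uM in 0.5% DMSO.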

Read-out in experiment [11]: Cytochrome P450 3A7 (Homo sapiens) (UniProt P24462)
Briefly: LTEA_HepaRG_CYP3A7: Life Technologies and Expression Analysis (LTEA) Assay for CYP3A7 using HepaRG (AID 2283492). An outline of the steps:
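CYP3A7 transcript levels were read by TaqMan qRT-PCR on Fluidigm arrays after 48 h chemical exposure of human HepaRG cells, with housekeeping-gene normalisation. Eight half-log concentrations up to 100 uM in 0.5% DMSO were tested in duplicate.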

Read-out in a further experiment: CYP3A5 (gene 1577)
Briefly: LTEA_HepaRG_CYP3A5: Life Technologies and Expression Analysis (LTEA) Assay for CYP3A5 using HepaRG (AID 2283493). An outline of the steps:
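HepaRG plated 48 h, switched to serum-free induction medium, chemicals added 48 h (max 100 uM, half-log, 0.5% DMSO). RNA isolated; CYP3A5 by TaqMan qRT-PCR. Gain/loss vs DMSO.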

Read-out in experiment [12]: Fatty Acid-Binding Protein 1 (FABP1), FABP1 (gene 2168)
Briefly: LTEA_HepaRG_FABP1: Life Technologies and Expression Analysis (LTEA) Assay for Fatty Acid-Binding Protein 1 (FABP1) using HepaRG (AID 2283494). Put shortly: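 HepaRG, 48 h post-plating switched to serum-free induction medium, then dosed 48 h (duplicate, 8 pts, ≤100 uM, 0.5% DMSO). RNA → Fluidigm TaqMan qRT-PCR, FABP1 normed to ACTB/GAPDH/POLR2A. Bidirectional curve fit vs DMSO.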

Read-out in experiment [13]: Cytochrome P450 4A22 (Homo sapiens) (UniProt Q5TCH4)
The experiment can be described thus: LTEA_HepaRG_CYP4A22: Life Technologies and Expression Analysis (LTEA) Assay for Cytochrome P450 4A22 (CYP4A22) using HepaRG (AID 2283495). Put shortly:
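HepaRG, 48 h post-plating -> serum-free induction medium; dosed 48 h, duplicate, 8 conc. (100 uM top, half-log), 0.5% DMSO. Readout: CYP4A22 mRNA by qRT-PCR, ACTB/GAPDH/POLR2A normalization; gain/loss fit relative to DMSO.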

Read-out in experiment [14]: Cytochrome P450 7A1 (Homo sapiens) (UniProt P22680)
The experiment can be described thus: LTEA_HepaRG_CYP7A1: Life Technologies and Expression Analysis (LTEA) Assay for Cytochrome P450 7A1 (CYP7A1) using HepaRG (AID 2283496). Put shortly:
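HepaRG cells plated 48 h, then switched to serum-free induction medium and exposed in duplicate for 48 h to 8-point half-log series from 100 uM in 0.5% DMSO. CYP7A1 mRNA by qRT-PCR (TaqMan), normalized to ACTB/GAPDH/POLR2A; bidirectional fit versus DMSO.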

Read-out in experiment [15]: Glutathione S-Transferase (GSTA2), GSTA2 (gene 2939)
Briefly: LTEA_HepaRG_GSTA2: Life Technologies and Expression Analysis (LTEA) Assay for Glutathione S-Transferase (GSTA2) using HepaRG (AID 2283497). An outline of the steps:
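HepaRG, 48 h dosing, 8-pt half-log CRC from 100 uM, 0.5% DMSO vehicle, n=2; RNA → Fluidigm TaqMan qRT-PCR; GSTA2 vs ACTB/GAPDH/POLR2A; gain/loss fit vs DMSO.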

Read-out in another experiment: CYP2E1 (gene 1571)
The experiment can be described thus: LTEA_HepaRG_CYP2E1: Life Technologies and Expression Analysis (LTEA) Assay for CYP2E1 using HepaRG (AID 2283485). Put shortly:
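Human liver line HepaRG, plated 48 h, then serum-free induction medium + chemical x 48 h; 8-pt CRC from 100 uM, half-log, 0.5% DMSO, n=2. Readout: CYP2E1 mRNA qRT-PCR vs ACTB/GAPDH/POLR2A; bidirectional fit vs DMSO.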

Chain of Cytochrome P450 2C19 (Homo sapiens) (P33261 whole entry, looked up): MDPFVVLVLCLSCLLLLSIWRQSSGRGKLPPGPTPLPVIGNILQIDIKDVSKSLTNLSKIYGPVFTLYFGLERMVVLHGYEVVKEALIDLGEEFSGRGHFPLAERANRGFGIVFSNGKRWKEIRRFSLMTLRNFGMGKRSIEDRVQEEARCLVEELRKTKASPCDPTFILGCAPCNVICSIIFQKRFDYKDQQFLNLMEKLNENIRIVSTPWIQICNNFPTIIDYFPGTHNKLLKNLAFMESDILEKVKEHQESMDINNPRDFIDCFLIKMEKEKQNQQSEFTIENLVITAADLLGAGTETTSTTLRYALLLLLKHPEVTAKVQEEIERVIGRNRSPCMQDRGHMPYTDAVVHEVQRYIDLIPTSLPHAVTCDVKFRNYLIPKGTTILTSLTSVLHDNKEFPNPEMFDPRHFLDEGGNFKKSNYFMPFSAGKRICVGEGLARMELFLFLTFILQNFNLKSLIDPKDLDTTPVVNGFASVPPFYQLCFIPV
Chain of Cytochrome P450 3A4 (Homo sapiens) (P08684 whole entry, looked up): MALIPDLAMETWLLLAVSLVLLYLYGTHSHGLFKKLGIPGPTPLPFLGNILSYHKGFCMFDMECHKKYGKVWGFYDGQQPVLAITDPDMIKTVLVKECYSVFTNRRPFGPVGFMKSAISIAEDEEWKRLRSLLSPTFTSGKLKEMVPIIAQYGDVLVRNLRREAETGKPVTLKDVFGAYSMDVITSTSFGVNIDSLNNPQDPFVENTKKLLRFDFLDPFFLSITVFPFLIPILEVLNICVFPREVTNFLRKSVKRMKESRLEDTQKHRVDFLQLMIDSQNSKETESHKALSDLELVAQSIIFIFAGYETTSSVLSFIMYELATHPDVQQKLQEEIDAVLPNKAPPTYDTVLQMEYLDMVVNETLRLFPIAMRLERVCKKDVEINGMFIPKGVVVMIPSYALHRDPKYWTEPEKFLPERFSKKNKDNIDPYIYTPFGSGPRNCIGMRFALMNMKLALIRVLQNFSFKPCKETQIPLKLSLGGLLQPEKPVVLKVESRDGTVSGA
Chain of Cytochrome P450 3A7 (Homo sapiens) (P24462 whole entry, looked up): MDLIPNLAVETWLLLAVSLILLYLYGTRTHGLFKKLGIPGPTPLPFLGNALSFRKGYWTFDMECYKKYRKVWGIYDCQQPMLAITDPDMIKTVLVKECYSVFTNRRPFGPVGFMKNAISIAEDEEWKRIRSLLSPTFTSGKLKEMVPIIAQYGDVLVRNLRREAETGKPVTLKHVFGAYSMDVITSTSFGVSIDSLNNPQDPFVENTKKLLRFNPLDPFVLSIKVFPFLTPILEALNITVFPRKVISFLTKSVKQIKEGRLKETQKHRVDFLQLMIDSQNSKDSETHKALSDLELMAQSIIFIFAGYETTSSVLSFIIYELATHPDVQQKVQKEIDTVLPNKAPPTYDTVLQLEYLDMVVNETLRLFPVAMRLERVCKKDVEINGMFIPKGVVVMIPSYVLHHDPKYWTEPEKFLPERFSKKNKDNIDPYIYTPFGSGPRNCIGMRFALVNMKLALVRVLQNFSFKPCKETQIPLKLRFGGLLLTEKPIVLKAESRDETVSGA

`NC(=Nc1ccccc1)Nc1ccccc1`: the molecule was called inactive (in experiment [1]; in experiment [3]; in experiment [4]; in [5]; with CYP2C8 (gene 1558); in the experiment with CYP2C9 (gene 1559)). The call (with CYP4A11 (gene 1579); in [6]; in experiment [8]; in experiment [9]; in experiment [10]; in experiment [11]) was inactive. Further, the outcome (with CYP3A5 (gene 1577); in experiment [12]; in experiment [13]; in experiment [14]; in [15]) was inactive. Moreover, the AC50 in experiment [2] is 50 µM (active); in experiment [7], 27.6 µM (active).
As for `CC(C)(O)c1ccc(CNC(=O)c2cccnc2Oc2ccc(F)cc2)cc1`, the outcome (in experiment [1]; in experiment [2]; in experiment [3]; with CYP2C8 (gene 1558); with CYP2C9 (gene 1559); in [7]) was inactive. Also, the molecule was called inactive (in experiment [9]; in experiment [10]; with CYP3A5 (gene 1577); in experiment [14]; in experiment [15]). Further, the AC50 in experiment [4] is 0.432 µM (active); in experiment [5], 8.99 µM (active); in the experiment with CYP2E1 (gene 1571) it was 37.9 µM (active); in experiment [6] it was 8.47 µM (active); in experiment [11] it was 9.92 µM (active); in experiment [12], 21.9 µM (active). The half-maximal activity concentration (AC50) in experiment [13] is 26.6 µM (active).
For `O=C(O)CC(O)(CC(=O)O)C(=O)O`, the molecule was called inactive (in experiment [1]; in experiment [2]; in experiment [3]; in [4]; in experiment [5]; with CYP2C8 (gene 1558)). For the same molecule, the outcome (with CYP2C9 (gene 1559); with CYP4A11 (gene 1579); in experiment [6]; in experiment [7]; in experiment [9]; in experiment [10]) was inactive. The molecule was called inactive (in experiment [11]; in the experiment with CYP3A5 (gene 1577); in experiment [12]; in [14]; in [15]).
On to `CCc1cc(C2=C(C(=O)O)N(c3ccccc3C(F)(F)F)S(=O)(=O)c3ccccc32)cc2c1OCO2`, for which the molecule was classed as inactive (in experiment [1]; in experiment [2]; in [3]; in experiment [10]; with CYP3A5 (gene 1577); in experiment [12]). Also, the half-maximal activity concentration (AC50) in experiment [4] was 90.5 µM (active); in experiment [5] it was 91.9 µM (active); with CYP2C8 (gene 1558) it was 91.7 µM (active); in the experiment with CYP2C9 (gene 1559) it was 86.1 µM (active); with CYP4A11 (gene 1579) it was 39.7 µM (active); in [6], 0.679 µM (active). Moreover, the AC50 in experiment [7] is 82.1 µM (active); in experiment [9] it was 9.92 µM (active); in experiment [11], 0.645 µM (active); in [13], 41 µM (active); in experiment [14] it was 72.2 µM (active); in experiment [15] it was 78.8 µM (active).

The AC50 is the midpoint of the concentration-response curve, whichever way the signal moves.
